# hERG WT inh: blocks the wildtype human KCNH2 potassium channel. Q12809. U2OS, BacMam KCNH2, thallium flux FluxOr; stronger effect = lower value. activity change, % at 1.84 µM. 340,000 compounds, 0.37% hits;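 active = maximum activity change below -70%; inconclusive = maximum activity change between -70% and -50%; inactive = maximum activity change above -50%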; also: % is scaled to controls: 0 for no effect and ±100 for the full control effect
# Target sequence (Q12809 whole entry, looked up): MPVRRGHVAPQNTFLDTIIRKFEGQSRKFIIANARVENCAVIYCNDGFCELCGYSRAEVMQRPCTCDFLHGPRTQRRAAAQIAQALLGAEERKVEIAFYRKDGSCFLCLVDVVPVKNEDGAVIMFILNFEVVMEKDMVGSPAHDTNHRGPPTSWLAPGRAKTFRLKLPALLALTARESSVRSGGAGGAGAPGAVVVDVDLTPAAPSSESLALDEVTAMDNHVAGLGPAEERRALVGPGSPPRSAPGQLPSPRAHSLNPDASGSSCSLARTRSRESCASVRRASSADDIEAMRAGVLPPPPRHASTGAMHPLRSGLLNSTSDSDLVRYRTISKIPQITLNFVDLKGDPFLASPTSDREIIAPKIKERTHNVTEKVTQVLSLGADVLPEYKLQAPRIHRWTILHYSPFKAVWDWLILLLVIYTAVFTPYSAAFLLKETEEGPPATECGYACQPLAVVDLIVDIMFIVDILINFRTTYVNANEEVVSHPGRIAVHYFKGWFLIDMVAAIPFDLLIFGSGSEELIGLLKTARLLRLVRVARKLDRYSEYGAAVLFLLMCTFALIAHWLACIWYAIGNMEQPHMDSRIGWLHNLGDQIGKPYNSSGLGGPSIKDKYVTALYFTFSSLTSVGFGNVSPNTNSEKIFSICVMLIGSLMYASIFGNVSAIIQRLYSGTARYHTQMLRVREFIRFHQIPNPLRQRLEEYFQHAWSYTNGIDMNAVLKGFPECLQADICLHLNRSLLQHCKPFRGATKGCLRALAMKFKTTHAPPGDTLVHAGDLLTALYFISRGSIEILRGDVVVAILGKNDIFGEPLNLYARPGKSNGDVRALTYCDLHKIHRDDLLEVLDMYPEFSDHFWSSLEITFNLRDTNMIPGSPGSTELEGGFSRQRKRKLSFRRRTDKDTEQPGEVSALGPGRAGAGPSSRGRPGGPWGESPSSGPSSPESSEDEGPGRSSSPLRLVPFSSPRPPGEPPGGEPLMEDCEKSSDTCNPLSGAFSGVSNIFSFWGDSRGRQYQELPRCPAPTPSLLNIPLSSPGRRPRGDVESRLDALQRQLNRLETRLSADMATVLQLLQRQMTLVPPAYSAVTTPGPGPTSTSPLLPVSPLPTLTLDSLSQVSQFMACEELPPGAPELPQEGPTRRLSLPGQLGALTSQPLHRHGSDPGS
#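 U2OS cells were transduced with wild-type KCNH2 virus (2.03 x 10^8 / mL) for 4 h at room temperature, then cultured overnight at 37 C. Thallium flux was read with FluxOr dye. Rate constants were normalized to DMSO controls.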
# KCNH2 3.1 inh: KCNH2 3.1 (human) potassium channel inhibition | U2OS KCNH2 3.1, thallium flux FluxOr; stronger effect = lower value | activity change, % (tested at about 1.8 µM) | 340,000 compounds, 0.95% hits | AID 720553;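 active = maximum activity change below -70%; inconclusive = maximum activity change from -70% to -50%; inactive = maximum activity change above -50%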;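 also: thallium influx rate constant from kinetic fluorescence after stimulation buffer; % is scaled to controls: 0 for no effect and ±100 for the full control effect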
#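 Normalized rate constant (relative to positive and negative DMSO controls) derived from a 2 min kinetic fluorescence read after stimulation; U2OS cells expressing the 3.1 isoform via virus at 1.77 x 10^8 /mL.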
# SW480 rerep: induces DNA re-replication in SW480 colon adenocarcinoma cells | SW480 DNA re-replication, Hoechst DNA content imaging, 48 h | 340,000 compounds, 1.8% hits | Potency, µM (highest dose often 46.1 µM), for the others: at the highest dose re-replication activation, hits mostly activators; also: potency is read from the fitted curve at half-maximal effect; % of control where 0% means no effect; nearly all actives have a fitted effect of over 55% in size
#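 Image-based DNA-content assay: after two days of treatment, nuclei were labelled with the DNA dye Hoechst and imaged, and hits were compounds raising the count of nuclei showing high fluorescence intensity.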
# KB-V1 MDR tox: KB-V1 MDR subline cytotoxicity; KB-V1 MDR cells viability, CellTiter-Glo, 72 h; Potency, µM (top dose mostly 46.1 µM), hits mostly cytotoxic; 400,000 compounds, 3.4% hits; also: potency is read from the fitted curve at half-maximal effect; % is scaled to controls: 0 for no effect and ±100 for the full control effect; nearly all actives have a fitted effect of over 60% in size
#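 qHTS viability screen in drug-selected KB-V1 MDR cells: 72 h compound treatment at 37 degrees C, ATP luminescence end point.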
# KB-3-1 tox: kills parental KB-3-1 adenocarcinoma cells. KB-3-1 viability, CellTiter-Glo ATP luminescence, 72 h. Potency, µM (titrated, usually from 46.1 µM), hits mostly cytotoxic. 400,000 compounds, 1.4% hits; also: potency is read from the fitted curve at half-maximal effect; % is scaled to controls: 0 for no effect and ±100 for the full control effect; nearly all actives have a fitted effect of over 60% in size
#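 KB-3-1 parental drug-naive adenocarcinoma cells in DMEM/10% FBS, incubated 72 h at 37 C with pin-transferred compounds across a concentration series. Viability by CellTiter-Glo luminescence; concentration-response curves fitted after normalization.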
# MCF10A rereplic: DNA re-replication induction in MCF 10a cells. MCF 10A DNA re-replication, Hoechst nuclear intensity, 48 h. Potency, µM (series often up to 46.1 µM), for inactives: at the highest dose activity, positive = re-replication, most hits filed as activators. 350,000 compounds, 2.9% hits. AID 624296; also: potency is read from the fitted curve at half-maximal effect; % of control where 0% means no effect; nearly all actives have a fitted effect of over 50% in size
# * hit, by the source's call; i = inactive; ? = inconclusive; . = no result shown. The list is not random: actives were taken first. Their share in the collection is about 7.6%. Unless noted, calls follow the shape of the dose curve; as a rule, active = well fitted curve in the direction sought with a large enough effect; inconclusive = small, poorly fitted or top-dose-only effect, or another doubt; inactive = no such curve, though single readings can be large; an effect the other way counts as inactive or inconclusive.
SMILES,hERG WT inh,KCNH2 3.1 inh,SW480 rerep,KB-V1 MDR tox,KB-3-1 tox,MCF10A rereplic
CCc1ccc(CNC(=O)C2CCN(S(=O)(=O)N3CCC(C)CC3)CC2)cc1,-4.5,7.8,8.2%,i,i,7.2%
O=C(c1cccc(S(=O)(=O)NCc2ccccc2)c1)N1CCCC(C(F)(F)F)C1 (stereo unspecified),-5.4,2.9,-56.0%,i,i,-30.5%
COc1ccc(OC)c(NC(=O)c2cccc(N3C(=O)C4C5CCC(C5)C4C3=O)c2)c1 (stereo unspecified),-1.4,-5.7,-6.0%,i,i,7.9%
O=C(CCN1CCOCC1)c1ccc(Cl)cc1,-5.6,9.3,19.8%,i,i,7.31µM*
Cc1ccc(-c2nc3ccccn3c2NCc2ccc3c(c2)OCO3)cc1,-14.2,-92.2*,2.5%,i,i,?
O=C(NCc1ccc(Cl)cc1)C(=O)NCC(c1cccnc1)N1CCN(c2ccc(F)cc2)CC1 (stereo unspecified),1.7,-8.3,?,?,?,?
C=CCn1c(SCC(=O)Nc2ccc(-c3nc4ccc(C)cc4s3)cc2)nnc1-c1ccccc1,1.4,0.6,10.3µM*,?,i,4.11µM*
O=C(CSc1nc(NS(=O)(=O)c2ccccc2)cc(=O)[nH]1)Nc1ccc(Cl)cc1,2.1,7.0,-23.0%,i,?,-0.2%
CCOc1ccc(C(CCc2ccccc2)NC(=O)c2ccccc2)cc1OCC (stereo unspecified),3.4,-8.8,0.3%,9.2µM*,i,-3.8%
CCCc1noc(-c2ccc(N3CCCCC3)c([N+](=O)[O-])c2)n1,.,.,.,i,i,.
COc1ccc2nc(/C(C#N)=C\c3ccc(C(=O)O)cc3)[nH]c2c1,9.5,24.7,18.4µM*,i,i,164.5%
Cc1nnc(SCc2ccccc2)nc1/C=C/NOCc1ccc(Cl)cc1Cl,4.7,?,1.3%,i,i,9.9%
CCOc1ccc2c(c1)C(=NNC(=O)c1ccncc1)c1cc(OCC)ccc1-2,-9.0,0.2,-39.7%,?,?,4.0%
CCCCc1nc2n[nH]c(N)c2c2c1CCCC2,43.5,-23.3,0.8%,0.517µM*,4.11µM*,?
O=C1N2CCSC2=NC1(Nc1ccccn1)C(F)(F)F (stereo unspecified),-2.8,-13.8,2.6%,i,i,23.9%
Cc1ccn2c(NC(=O)C(C)(C)Oc3ccc(Cl)cc3)c(-c3cccs3)nc2c1,-15.3,-35.9,0.4%,i,25.9µM*,?
COc1ccc(CCNC(=O)c2cc(-c3ccccc3OC)on2)cc1OC,-2.9,14.7,1.6%,?,i,3.7%
Cc1ccc(OCc2nnc(SCc3cc(=O)[nH]c4ccccc34)n2-c2ccccc2)cc1,-0.3,2.4,4.6%,i,i,1.0%
Cc1cccn2c(CN[C@H]3CCCCNC3=O)c(C(=O)N3CCOCC3)nc12,-10.2,-0.6,-27.7%,i,i,-1.5%
CN1CCN(c2ccccc2NC(=O)c2cc(Br)ccc2Cl)CC1,-23.0,-87.1*,6.6%,?,i,13.3%
CCCCCCN1C=CC(=C/C=C(\C#N)C(=O)OCC)C=C1,-10.9,-25.5,-3.1%,8.2µM*,i,6.4%
FC(F)(F)c1cc(-c2ccc(Cl)cc2)nc(NCc2cccnc2)n1,-5.7,-29.3,?,?,i,16.4µM*
CC(NC(=O)c1ccco1)C(c1cccs1)N1CCOCC1 (stereo unspecified),-3.5,1.0,-1.9%,i,i,-1.7%
CCOC(=O)C1(Cc2cccc(OC)c2)CCCN(Cc2cc(OC)c(O)c(OC)c2)C1 (stereo unspecified),-134.1*,-193.4*,-4.7%,?,i,-8.6%
COc1cc2[nH]c(=O)n(Cc3ccc(C(=O)N4CCN(c5cccc(C)c5C)CC4)cc3)c(=O)c2cc1OC,.,.,.,i,i,.
